# Screening data: PubChem, Sanford-Burnham Center for Chemical Genomics
# Hits are enriched below; roughly 31% of the tested compounds scored in any of these assays.
# PLAP activator: activators of human placental alkaline phosphatase. purified PLAP enzyme, luminescent substrate read-out; hits give high values. activation fold at 20 µM. hit rate 1.2% among 96,000; in the data active = activation fold above about 2
# CYP2C19 activ: activators of human cytochrome P450 2C19; P33261; recombinant CYP2C19, luciferin-H EGE luminescence; hits give high values; 0 = fully inhibited enzyme, 1 = untreated enzyme; activation factor at 5 µM; 96,000 tested, under 10 active;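 active = activation factor of at least 2 at 5 µM in the primary screen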;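 note: 0 = wells with 2.5 mM tranylcypromine and 1 = vehicle-only wells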
# Target sequence (P33261 whole entry, looked up): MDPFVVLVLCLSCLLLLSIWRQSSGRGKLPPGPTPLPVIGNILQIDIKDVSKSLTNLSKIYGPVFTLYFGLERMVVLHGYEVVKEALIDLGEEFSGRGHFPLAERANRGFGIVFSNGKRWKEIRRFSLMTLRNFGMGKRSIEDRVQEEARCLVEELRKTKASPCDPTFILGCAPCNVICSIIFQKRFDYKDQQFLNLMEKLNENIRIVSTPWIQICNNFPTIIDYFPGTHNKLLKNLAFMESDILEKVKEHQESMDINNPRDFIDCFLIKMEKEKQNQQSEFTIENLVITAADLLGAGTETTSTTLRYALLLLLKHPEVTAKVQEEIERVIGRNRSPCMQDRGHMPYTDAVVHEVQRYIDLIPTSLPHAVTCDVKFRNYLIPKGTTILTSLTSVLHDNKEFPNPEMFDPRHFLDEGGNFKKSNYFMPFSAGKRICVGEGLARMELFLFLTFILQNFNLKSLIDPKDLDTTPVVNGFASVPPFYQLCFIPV
# CYP2C9 act: CYP2C9 (human) activation; P11712; recombinant CYP2C9, luciferin-H conversion, luminescence; hits give high values; factor 1 = untreated enzyme, 0 = blocked; activation factor at 5 µM; hit rate 1.4% among 96,000; AID 1024;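 active = activation factor of 2 or more for CYP2C9 at a 5 µM dose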;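 note: 0 = sulfaphenazole-blocked wells and 1 = vehicle-only wells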
# CYP2C19 inhib: human CYP2C19 inhibition | CYP2C19 Supersomes, luciferin-H EGE luminescence, 30 min | hit rate 21% among 96,000 | P33261 | AID 778 | inhibition, % at 5 µM;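 active = CYP2C19 inhibition above a set limit at 5 µM in the primary screen, cut at about 50% in these data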;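 note: plate controls were negative control wells for no effect and 2.5 mM tranylcypromine positive control for full effect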
# CYP2C9 inhib: inhibitors of human CYP2C9; P11712; hit rate 20% among 96,000; inhibition, % at 5 µM; CYP2C9 Supersomes, luciferin-H conversion, luminescence;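 active = blocking of liver enzyme CYP2C9 beyond about 50% at 5 µM, limit read from the data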
# Active calls of the source: *; . = not tested or not shown.
SMILES,PLAP activator,CYP2C19 activ,CYP2C9 act,CYP2C19 inhib,CYP2C9 inhib
COc1cccc(-c2cc(C(=O)Nc3cccnc3)no2)c1,0.8,1,1.1,3.3,-5.1
O=C(NNC1=NCCC1)c1ccc(Br)cc1,1.1,1.1,1.1,-5.9,-7.6
Cc1nnc(SCC(=O)N2c3ccccc3Sc3ccccc32)n1N,0.9,0.8,1,21.7,2.9
Nn1c(Cc2cccc3ccccc23)nnc1SCC(=O)NC1CCS(=O)(=O)C1 (stereo not drawn),2*,1,1.3,1.8,-33.6
O=C1CC(Nc2ccc(N3CCOCC3)cc2)C(=O)N1c1ccccc1 (stereo not drawn),1,0.8,1.1,21.6,-6.7
CCOc1cc(C)c(S(=O)(=O)Nc2ccc(F)cc2)cc1C,0.9,0,0,99.9*,96.8*
COc1ccc(NC(=O)c2cccnc2C(=O)O)c(OC)c1,1,1.1,1,-12.3,-3.9
O=C1NC2(CCCCCC2)N=C1c1ccc(F)cc1,0.9,0.6,0.9,39.7,9.4
Cc1cc(=O)n2[nH]c(-c3ccc(Cl)cc3)cc2n1,1.2,0.2,0.8,75.3*,23.1
CCCOC(=O)NC(CC)COC(=O)Nc1cccc(C)c1C (stereo not drawn),1,0.3,0.8,71.6*,16.1
CCOC(=O)C(=Cc1ccc(-c2ccsc2C(=O)OC)o1)C(=O)OCC,0.9,0.7,0.5,34.3,50.0*
COCCOC(=O)C1=C(C)N(Cc2ccccc2)C(=O)NC1c1ccc(OC)cc1 (stereo not drawn),1,0,0.3,98.3*,74.1*
CC12CCC(C(=O)NCc3ccco3)(OC1=O)C2(C)C (stereo not drawn),1,0.9,1.1,7.1,-6.4
ONC(=Nc1ccc(Cl)cc1)c1ccc(Cl)cc1,0.8,0.3,0.4,70.8*,55.4*
C(=N\n1cnnc1)/c1ccc2c(c1)OCCO2,0.9,0.5,1.1,47.9,-12.3
CC(C)CC(=O)O/N=C1\C(=O)N(Cc2ccc(Cl)cc2)c2ccc([N+](=O)[O-])cc21,1,0.4,0.4,64.7*,58.0*
Cc1ccc(-c2c(=O)n(OCc3ccccn3)c3ccccc3[n+]2[O-])cc1,1.1,0.9,1,8.5,3.8
CCOc1cc(C2CC(=O)NC3=C2C(=O)C(C(=O)OC)C(C)C3)cc(Br)c1O (stereo not drawn),1,0.7,0.8,26.3,23.4
O=C(c1cccc(Cl)c1)N1CCCC(c2ccc(Cl)cc2)=N1,1.1,0.4,0.5,61.7*,48.1
CC(Sc1nnc(C(C)N(C)C)n1-c1ccc(Cl)cc1)C(=O)Nc1ccc2c(c1)OCO2 (stereo not drawn),1.4,0.9,0.9,14.9,6.1
COc1ccccc1N1CCN(C(=O)C2CCN(S(=O)(=O)c3ccc(Cl)cc3)CC2)CC1,1.5,0.8,0.8,20.2,20.9
O=C(CCn1c(=O)[nH]c2ccccc2c1=O)N1CCN(c2ccc(Cl)cc2)CC1,0.8,0.9,0.8,12.8,15.4
O=C(Nc1nc2ccccc2[nH]1)C12CC3CC(CC(C3)C1)C2,0.8,1.2,1.2,-22.7,-17.9
Cc1cc(C)n(-c2ccc(C(=O)OCC(=O)c3c(N)n(C)c(=O)n(C)c3=O)cc2)n1,1.2,0.8,0.9,19.8,11.4
Cc1nn(CC(=O)NCc2ccccc2)c(=O)c2ccccc12,0.9,0.7,2.7*,26.9,-168.9
SMILES,PLAP activator,CYP2C19 activ,CYP2C9 act,CYP2C19 inhib,CYP2C9 inhib
O=[N+]([O-])c1ccc(Oc2cccc(Br)c2)c2ccncc12,0.7,0.4,0.8,58.5*,16.0
CN(CC(=O)NCCN1CCCCCC1)S(=O)(=O)c1cccc2nsnc12,1.1,1,1,1.5,3.2
CCCCn1c(SCC(=O)NCc2ccco2)nc2ccccc2c1=O,0.8,0.4,0.5,64.9*,52.2*
O=C(COc1ccccc1Cl)OCC(=O)N1CCN(S(=O)(=O)c2ccccc2)CC1,0.9,0.8,1.3,18.1,-26.4
CCn1c(SCC(N)=O)nnc1-c1ccco1,0.9,1.2,1.3,-21.0,-34.5
CN(C)S(=O)(=O)N(CC(=O)NCc1ccccc1)c1ccccc1,0.9,0.3,0.8,67.0*,17.9
NC(=O)CSc1nnc(-c2ccncc2)n1CCc1ccccc1,1,1,1,-4.6,-3.6
O=C(CSc1nc2c(sc3ccccc32)c(=O)n1Cc1ccco1)NCC1CCCO1 (stereo not drawn),1.1,0.5,0.3,50.7*,68.1*
O=C(CSCc1cnn(-c2ccccc2)c1-n1cccc1)NCC1CCCO1 (stereo not drawn),1.7,0.2,0.2,79.9*,78.6*
CCOC(=O)c1c(C)nc2sc3c(=O)n(-c4ccc(C(C)=O)cc4)cnc3c2c1-c1ccc(Cl)cc1,1.7,0.1,0.1,93.8*,87.9*
COc1ccc(Cn2c(C)c(C)c(C#N)c2NC(=O)Nc2cccc(Cl)c2)cc1,0.9,1,0.8,3.1,18.6
Cc1cc(=S)[nH]c2ccccc12,0.9,1,1.2,4.0,-16.5
O=C(c1cc2ccccc2c(=O)o1)N1CCCc2ccccc21,1,0.6,1.7,44.6,-68.1
CC(CCc1ccccc1)NC(=O)c1cccs1 (stereo not drawn),0.9,0.4,0.3,56.7*,72.5*
CC1CN(c2ccc(Oc3ccccc3)cc2)c2nc3c(c(=O)[nH]c(=O)n3C)n2C1 (stereo not drawn),1,1,0.9,-4.8,9.0
COc1ccccc1OCC(=O)Nc1ccc(S(=O)(=O)NC(C)=O)cc1,1.7,1.1,0.8,-11.0,21.7
COc1cc2c(cc1OC)CN(CC(=O)Nc1ccc3c(c1)OCO3)CC2,1.1,0.8,0.6,15.8,40.2
CN(C)S(=O)(=O)c1ccc(NS(=O)(=O)/C=C/c2ccccc2)cc1,1.2,0.3,0.1,69.9*,90.9*
CCC1Oc2ccc(C)cc2N(CC(=O)N(Cc2cccnc2)Cc2ccc(C)o2)C1=O (stereo not drawn),1.5,0.3,0.4,71.8*,62.7*
O=C(NCCN1C(=O)C2C3C=CC(C3)C2C1=O)Nc1ccccc1 (stereo not drawn),1,0.3,0.8,69.6*,19.1
CC1CC(C)CN(c2ccc(C(=O)OCC(=O)NC3CCCc4ccccc43)cc2[N+](=O)[O-])C1 (stereo not drawn),0.9,0.8,0.5,21.8,52.4*
O=C(c1cccc(Br)c1)c1cn(-c2ccccc2)nc1C(=O)c1ccccc1,1,0.6,0.5,38.3,45.8
CCOc1ccccc1C(=O)N1CCCCC1C (stereo not drawn),0.9,0.3,0.4,68.9*,58.0*
COCCCN1CN(S(=O)(=O)c2ccc(Cl)cc2)c2nc3ccccc3nc21,1.5,0,0,98.3*,99.4*
O=C1C2CC=CCC2C(=O)N1c1n[nH]c(CCc2ccccc2)n1 (stereo not drawn),1.2,0.9,1.1,9.8,-14.5
Cc1cc(/C=N/n2cnnc2)c(C)n1-c1cc(Cl)ccc1Cl,1.5,0,0.2,100.2*,79.1*
COc1ccccc1NC(=O)CCC(=O)Nc1nnc(C(F)(F)F)s1,0.9,1,0.3,-4.1,71.5*
CC(=O)Nc1ccc(S(=O)(=O)NC(CC(=O)NCCc2ccccc2)C(C)C)cc1 (stereo not drawn),1,0.6,0.7,36.2,30.7
